# “And” between values parts separate entries of the source, which are not always exact repeats. Equal entries are not always repeated. Out of some 16,000 compounds screened, about 5,100 (32%) were called active. Inconclusive results (about 25%) are left out. The list shows a part of the results. Values without a mark were called inactive. The call rests on the fitted dose curve; in most records, active means well fitted curve in the direction sought with a large enough effect; inconclusive means small, poorly fitted or top-dose-only effect, or effect the other way; inactive means no such curve, though single readings can be large or run the other way.
# Biological target: Cytochrome P450 3A4 (Homo sapiens) (UniProt P08684)
# Assay: Cytochrome panel assay with activity outcomes
# Conditions: recombinant CYP, pro-luciferin dealkylation, luminescence, p450-cyp3a4; series mostly up to 57.1 µM; activity, negative = inhibition: at the top concentration
# On the % scale 0 is the no-effect control and ±100 the full control effect.
# Chain of Cytochrome P450 3A4 (Homo sapiens) (P08684 whole entry, looked up): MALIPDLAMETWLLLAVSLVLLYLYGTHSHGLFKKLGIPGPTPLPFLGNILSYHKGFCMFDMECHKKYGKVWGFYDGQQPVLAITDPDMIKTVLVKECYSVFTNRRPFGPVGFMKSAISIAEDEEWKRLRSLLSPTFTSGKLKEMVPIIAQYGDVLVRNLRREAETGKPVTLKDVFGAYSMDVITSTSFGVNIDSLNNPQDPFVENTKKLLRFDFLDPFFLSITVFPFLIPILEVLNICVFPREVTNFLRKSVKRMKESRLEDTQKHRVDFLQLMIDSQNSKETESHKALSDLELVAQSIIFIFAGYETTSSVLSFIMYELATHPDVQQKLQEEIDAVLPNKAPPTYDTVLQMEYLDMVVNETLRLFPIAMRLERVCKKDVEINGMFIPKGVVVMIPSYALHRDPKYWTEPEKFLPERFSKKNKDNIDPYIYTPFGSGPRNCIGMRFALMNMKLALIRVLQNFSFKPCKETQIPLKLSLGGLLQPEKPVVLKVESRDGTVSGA
Structure (SMILES),"activity, negative = inhibition",AC50
N#C/C(=C\c1cccs1)C(=O)NCC1CCCO1 (stereo unspecified),-2.23%,
O=C(O)C1=C/C(=C(/c2ccccc2)c2cc(C(=O)O)c(O)c3ccccc23)c2ccccc2C1=O,6.76% [at 11.4 µM] and -24.1% [at 11.4 µM],
Cc1ccc(CCN2CC(C(=O)NC3CCCC3)CC2=O)cc1 (stereo unspecified),,15.8 µM (active)
CC(Oc1ccccc1)c1ccnn1S(=O)(=O)c1ccccc1 (stereo unspecified),-13.1% [at 11.4 µM],
N[C@@H](Cc1nn[nH]n1)C(=O)O,-2.7% [at 11.4 µM],
N#C/C(=C\c1ccc(O)c(O)c1)C(N)=O,-22.9%,
COc1cccc(-c2nc(NCCNC(C)=O)c3ccccc3n2)c1,,12.6 µM (active)
CC12CC(NC(=O)N1c1cccc(C(=O)NCc3ccccc3)c1)c1ccccc1O2 (stereo unspecified),-2.24%,
c1c[nH]c(CN2CCN(Cc3ncc[nH]3)CC2)n1,-22.2% [at 11.4 µM],
Cc1cc(Cl)ccc1Oc1ncc(-c2ccc(Cl)cc2)cn1,,7.08 µM (active)
CC(C)(C)c1ccc(C(=O)NCc2ccc(Cl)cc2)cc1,-23.4%,
CN(C1CCCCC1)S(=O)(=O)c1ccc(NC(=S)NC(=O)c2cccs2)cc1,,3.98 µM (active)
COc1ccc(NC(=O)CSc2ccc3c4c(cccc24)C(=O)c2ccccc2-3)cc1,,1 µM (active)
O=C1c2ccccc2C(=O)N1CC1c2ccccc2CCN1S(=O)(=O)c1ccccc1 (stereo unspecified),,2 µM (active)
O=C(O)/C(=C/c1c(C(=O)O)[nH]c2cc(Cl)cc(Cl)c12)c1ccccc1,-1.29%,
CCOC(=S)SCC(=O)O,-14.7% [at 11.4 µM],
CCOC(=O)c1[nH]c(C)c(C)c1C,-10.8%,
Cc1ccc(NC(=O)/C(=C\c2ccc3c(c2)OCO3)NC(=O)c2ccco2)cc1,,2.51 µM (active)
O=C(O)[C@H](/C=C\c1ccccc1)c1ccccc1,-11.9% [at 11.4 µM],
CS(=O)(=O)Nc1cccc(-c2nccc(-n3ccnc3)n2)c1,,1.58 µM (active)
COc1cccc(C(=O)N(Cc2ccccc2)Cc2cc3cc4c(cc3[nH]c2=O)OCCO4)c1,,3.98 µM (active)
Cc1[nH]n(-c2ccccc2)c(=O)c1CCOC(=O)c1ccc(C(F)(F)F)cc1,,14.1 µM (active)
COc1ccc(C(=O)N2CCC3(CCN(Cc4ccncc4)CC3)CC2)cc1,,15.8 µM (active)
Cc1nc2ccccc2nc1-c1ccc(N=[N+]([O-])c2ccc(-c3nc4ccccc4nc3C)cc2)cc1,3.4% [at 11.4 µM],
CCOC(=O)c1ccccc1NC(=O)CSc1cccc[n+]1[O-],-12.9%,
CC(=O)c1cc2c(cc1NC(=O)CCCC(=O)O)OCO2,-24.3%,

# Reference: PubChem BioAssay AID1851 (National Center for Advancing Translational Sciences (NCATS), 2009)
